High-throughput results (PubChem)
NPSR antagonist = blocks cAMP signaling of the human neuropeptide S receptor; Q6W5P4; CHO-NPSR cells, cAMP TR-FRET, antagonist mode; Potency, µM (series often up to 38.3 µM), without a hit: top-dose activity change, negative = inhibition, usual class: inhibitors; actives 1% (n = 220,000); AID 1461; also: nearly all actives have a fitted effect of over 50% in size
Target sequence (Q6W5P4 whole entry, looked up): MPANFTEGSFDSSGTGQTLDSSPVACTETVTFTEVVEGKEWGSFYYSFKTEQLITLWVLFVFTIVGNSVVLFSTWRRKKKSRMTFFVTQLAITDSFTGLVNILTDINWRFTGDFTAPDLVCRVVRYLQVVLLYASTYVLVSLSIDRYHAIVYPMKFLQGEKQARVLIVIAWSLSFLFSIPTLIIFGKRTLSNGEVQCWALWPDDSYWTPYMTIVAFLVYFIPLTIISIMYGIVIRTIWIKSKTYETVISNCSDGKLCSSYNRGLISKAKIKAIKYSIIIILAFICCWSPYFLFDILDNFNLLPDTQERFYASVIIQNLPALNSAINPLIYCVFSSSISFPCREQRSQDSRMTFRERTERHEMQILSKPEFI
RORg inh = blocks mouse ROR gamma transcriptional activity; P51450; Drosophila S2 Gal4-RORgamma UAS-luciferase reporter, 20 h; Potency, µM (doses to about 53.6 µM), without a hit: at the highest dose activity change, negative = inhibition, most hits filed as inhibitors; actives 5.4% (n = 310,000); AID 2551; also: nearly all actives have a fitted effect of over 60% in size
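Read-out: Photinus luciferase luminescence; inhibitors lower reporter signal. Insect Schneider cells with Gal4-ROR gamma fusion under metallothionein promoter, UAS reporter; 700 uM final copper sulfate induction, 20 hr, ambient temperature.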
VP16 counter = inhibits Gal4-VP16 luciferase reporter, ROR gamma counter-screen; Drosophila S2 Gal4-VP16 UAS-luciferase, luminescence, 20 h; AID 2546; actives 3.5% (n = 310,000); Potency, µM (series often up to 53.6 µM), for inactives: at the top dose activity, negative = inhibition, hits mostly inhibitors;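 also: Gal4-VP16 expression switched on by copper sulfate through the metallothionein promoter; nearly all actives have a fitted effect of over 50% in size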
B2AR arrestin = beta2AR (human) beta-arrestin recruitment activity. Potency, µM (series often up to 46.1 µM), inactives show at the top dose activation, most hits filed as activators. P07550. beta-arrestin recruitment to beta2AR, cell-based reporter. AID 492947. actives 0.02% (n = 330,000);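 also: 0% = DMSO controls and full agonism = EC100 isoproterenol or metaproterenol; nearly all actives have a fitted effect of over 65% in size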
Active calls of the source: *; u = inconclusive; x = no result given; [ ] = remark or other dose. Shown are actives, neighbours in structure and some others; about 5.7% of the full set was active somewhere. Calls follow the shape of the dose curve; as a rule, active = well fitted curve in the direction sought with a large enough effect; inconclusive = small, poorly fitted or top-dose-only effect, or another doubt; inactive = no such curve, though single readings can be large; an effect the other way counts as inactive or inconclusive. Unless noted, % is scaled to controls: 0 for no effect and ±100 for the full control effect; potency is read from the fitted curve at half-maximal effect.

SMILES | NPSR antagonist | RORg inh | VP16 counter | B2AR arrestin
C1CCCNCC1 | x | 6% | 6% | x
O=C(N/N=C/c1ccc([N+](=O)[O-])o1)c1cc(-c2ccncc2)nc2ccccc12 | -8%[46.1 µM] | -19% | -14% | -1%
O=C(NNc1ncnc2c1cnn2-c1ccc(F)cc1)c1cccs1 | 8% | 13µM* | -5% | 0%
Cc1ccc(NC(=O)c2noc3c2CCc2ccccc2-3)cc1 | -17%[46.1 µM] | 32% | 2% | 0%
C[C@@H](C(=O)N[C@@H](CO)Cc1ccccc1)[C@H]1C[C@]1(C)[C@H](NC(=O)OCc1ccccc1)c1ccccc1 | x | -2% | 13% | x
CNC(=S)Nc1ccc(OCc2ccccc2)cc1 | 3% | 4µM* | u | 0%
C=C(C)C1CC=C(C)/C(=N/NC(=O)COc2ccc(C)cc2)C1 (stereo unspecified) | -16%[46.1 µM] | u | -24% | 0%
COc1cccc(C(=O)CSc2nccn2C)c1 | x | 10µM* | u | 8%
O=C(Nc1ccc(OC(F)F)cc1)Nc1cccc(C(F)(F)F)c1 | u | u | 25µM* | 0%
CCN(Cc1ccccc1)c1ccc(/C=N/N=C(N)N)cc1 | -33% | u | u | 0%
CC(=O)c1ccc(N2CCN(C(=S)Nc3ccc(Oc4ccccc4)cc3)CC2)cc1 | -19% | 3.2µM* | 4.5µM* | 0%
CCOc1ccc(C(=O)NCC(=O)N2CCC3(CC2)NCCc2[nH]cnc23)cc1 | x | 0% | 2% | 0%
CCc1ccccc1 | x | -5% | 8% | x
COc1ccc(/C=C2/SC(=S)NC2=O)cc1OCc1ccccc1 | x | u | 18µM* | 0%
C/C(CC(=O)Nc1cc(Cl)ccc1Cl)=N\NC(N)=S | 3%[46.1 µM] | 5.6µM* | 20µM* | 0%
N#CCc1ccc(NC(=O)/C=C/c2ccc([N+](=O)[O-])o2)cc1 | 6.3µM* | -15% | -15% | 0%
COc1ccc(NC(=O)CCC(=O)c2ccc(Cl)cc2)cn1 | x | x | x | -1%
CC(=O)/C(=N\Nc1cccc(Cl)c1)Sc1nnc(-c2ccccc2)n1-c1ccccc1 | -37% | 10µM* | 11µM* | -1%
O=S(=O)(/N=C/c1c(O)ccc2ccccc12)c1cccs1 | -2%[46.1 µM] | u | -19% | 0%
CCC(=O)Nc1ccc2ccccc2c1 | 11% | 31% | 0% | 1%
COc1cc2nc(N3CCN(C(=O)OCc4ccccc4)C(C(=O)NC(C)(C)C)C3)nc(N)c2cc1OC (stereo unspecified) | 13µM* | x | x | x
CCN1C(=O)/C(=C\N(C(C)=O)c2ccccc2)OC1=S | 12%[46.1 µM] | 7.9µM* | 10µM* | 3%
O=C(/C=C/c1ccc([N+](=O)[O-])s1)N1CCN(c2ccccc2)CC1 | x | -17% | -1% | 0%
NC1CONC1=O (stereo unspecified) | 10%[46.1 µM] | 0% | 9% | x
COc1ccc2nc(-n3c(O)c(C4=c5ccccc5=NC4=O)[nH]c3=S)sc2c1 | u | 13µM* | u | -1%
SMILES | NPSR antagonist | RORg inh | VP16 counter | B2AR arrestin
Cc1cccc2nc(CSc3ccc(Cl)cc3)cn12 | -46% | 7.9µM* | u | 0%
O=C1/C(=C/c2ccc(N3CCOCC3)o2)SC(=Nc2ccccc2)N1CCc1c[nH]c2ccccc12 | u | 3.2µM* | 5µM* | 0%
Clc1ccc(CNc2ccc(CNc3ncn[nH]3)cc2)c(Cl)c1 | -4% | u | 13µM* | 0%
Cc1ccc2c(c1)C1C=CCC1C(C(=O)O)N2 (stereo unspecified) | -17% | -11% | -7% | 1%
CC(=O)c1ccc(Nc2c3ccccc3cc3occc23)cc1 | x | 11% | -16% | x
Cc1n[nH]c(C)c1Cc1c(F)cccc1Cl | 7% | 16µM* | -9% | -1%
CCNc1ncc2nc(-c3cc(F)cc(F)c3)c(=O)n(CCC#N)c2n1 | x | -3% | -11% | x
COc1ccc(CCCO[C@@H](Cn2ccnc2)c2ccc(OC)cc2)cc1 | x | 8.9µM* | 32µM* | x
O=C(OC1C[C@@H]2CC3C[C@H](C1)N2CC3=O)c1c[nH]c2ccccc12 (stereo partly specified) | x | 9% | 3% | x
